# Results taken from PubChem BioAssay (NCI).
# Compounds without any hit were thinned out: in the full panel of roughly 83,000, 20% have a hit.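 Single-concentration screen, 48 h exposure, 96-well plates. Endpoint: percent growth. Below 10 = active.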 A number with no mark means an inactive call. Active and inactive are the calls of the source.
# Test system: MDA-MB-468 breast
# Assay: NCI-60 one-dose screen, 48 h (100 = growth as untreated, 0 = no growth, -100 = all killed)
# Conditions: 10 µM unless noted
row,SMILES,growth
1,CC(Nc1ncnc2ccc(-c3cnc4cnccn34)cc12)c1ccccc1 (stereo not drawn),-21% (active)
2,CCC1N=C(N)N=C(N)N1c1ccc(Cl)cc1 (stereo not drawn),80.6%
3,NC(=N\N=C/c1ccc(O)cc1)/C(N)=N\N=C/c1ccc(O)cc1,103%
4,Cc1cccc(C)c1NC(=O)CN(CC(C)C)CC(O)COc1ccccc1 (stereo not drawn),94.5%
5,Nc1ccc(-c2nn3c(CCC(=O)c4nc5ncccc5[nH]4)nnc3s2)c(O)c1,74.6%
6,CCOC(=O)/C=C/c1ccc(C(=O)OCC)[nH]1,53.5%
7,CSc1nc2sc3c(c2c(=O)n1-c1ccc([N+](=O)[O-])cc1)CCCCC3,83%
8,COC(=O)[C@H]1[C@H]2C[C@@H]3c4[nH]c5cc(OC)ccc5c4CCN3C[C@H]2C[C@@H](OC(=O)/C=C/c2cc(OC)c(OC)c(OC)c2)[C@@H]1OC,9.21% (active)
